# In PubChem BioAssay AID1508600 (Functional Genomics Laboratory (NCATS/FGL), 2020):
# About 3,700 (7%) of roughly 53,000 sequences were called active. The sample as a whole holds a higher share of actives than the screen did. Values without a mark were called inactive.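 How the source made its calls: active means gene knockdowns whose robust z-score for IL-1 alpha signal is at least 2 or at most -2, so actives lie on both sides; inactive means the rest.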
# Test: Components of the Cytosolic LPS Sensing Pathway: Gene Identification via Genome-wide siRNA Screen;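 further: robust z of the log signal after scaling to non-targeting control siRNA wells of the plate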
# Settings: RAW264.7 macrophages, IL-1a HTRF, actives lie on both sides, screened at 100 nM (by protocol), cells primed 5 h with Pam3CSK4 first
# Procedure, shortened: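 IL-1a HTRF of supernatants after 24 hour LipidA transfection of Pam3CSK4-primed (5 hours) RAW264.7 cells, 48h post-siRNA transfection (100 nM). Scores: percent of plate negative-control median, then log-based robust z-score.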
row,Sequence,z-score
1,GCAUGCGUGAGAAACUGAUTT against Clec2e,-0.152
2,CGAAGUCGUGGCAAUGAUUTT against Nfu1,1.39
3,GGGAGGACAUCCAGACAAUTT against Fam13b,-0.305
4,GGUGCAGAAUCUCUCAUUGTT against Mrpl30,-2.14 (active)
5,GGCUCAAUUUGGAAAGGACTT against Anxa8,-0.586
6,GCAUAAGCUACUGCUGACATT against Pcdha6,-0.782
7,GCAGCAGGAAGGAUCAUUCTT against Ly6h,-0.0488
8,CCAAGAGAUUGCUAAUUGCTT against Runx1t1,-0.695
9,GGCCUUUUCUCAUCUCUGGTT against Igfals,-1.57
10,GGAAAUGACAAGUAUGAAGTT against Gria4,-1.33
11,GCCAGAAAUACCUGUCGGATT against Cdc37,-0.229
12,GCGGAAACUCUCGAAAGUGTT against Dhx34,-1.52
13,GCCAUACCCUGAAUUACCATT against Ndnf,-2.01 (active)
14,GCAAAAGUAUUUUGUGUCCTT against Aamp,0.241
15,GGAAUUUCAAAGAGACAAATT against Cyfip1,-0.423
16,GGCCCUCACAAUGAAUAUGTT against Efs,-0.115
17,GCAGUUGAUGAUAAUGUGATT against Pot1b,-0.0269
18,GGCCUCAAACUGAAUAUUATT against Serpina7,0.472
19,CCGUAGACUCGGUGAAGCUTT against Plpbp,-0.143
20,GGUGGUGGCAGAAAUGAAUTT against Dpep2,-0.946
21,UGAAUAAGGUGUGGUGCUCTT against Vmn1r148,0.607
22,GGACACUUUCAGACCUUAGTT against Ankrd27,-0.116

row,Sequence,z-score
1,GGCCAGAAAAUUAAGGAGCTT against Faap100,1.15
2,GGCGAAAAUUACUCGAAAGTT against Penk,0.941
3,GCGACUAGUAGUGCAUGAATT against Wdr13,-0.434
4,GGAUCAAUUCUAGAAUCAGTT against Runx3,0.586
5,GGAUAAGAAGAUGAGGCAGTT against Mns1,-0.0977
6,GGCACACCUUUUGUUAGUGTT against Ywhag,-1.94
7,GGACUUACUGACAAGAAACTT against Pcdhgb8,-0.52
8,GGUGUGUGAACCAUGUGUGTT against Olfr157,-1.03
9,GCACAGGUUCAAGUGGAACTT against Prnd,-1.41
10,GCUGAAUGCGACAUUUAUATT against Hk2,0.668
11,GCCGGAUAACAUCAGACACTT against Rmnd1,-0.146
12,GGCACUUUUGAUUUCAGAUTT against Nrd1,3.52 (active)
13,GCGAGGAGAGUGUGUUUUCTT against Bop1,2.08 (active)
14,GCCUUUUUACAGCUCAGGUTT against Zfp975,-0.623
15,GCUCCUGAACUAAUACAAGTT against Melk,5 (active)
16,GGGAAUGGAAGAAUAUUCUTT against Dppa2,1.61
17,GGCUACAUUGUCUCAUUGUTT against Opn1mw,-0.59
18,GGAACAGUUCAAGUGAAGCTT against Sertad2,-0.0174
19,GUACAAGCUCAAGUGCUCGTT against Casz1,-0.463
20,AUGUAUUGAGUCAGGCAUCTT against Olfr243,2.32 (active)
21,GGACAUUGCAUUGCUCAUGTT against Sec1,-0.526
22,GACCACAAUAUUGAGGAUCTT against Zfp119b,-0.329

row,Sequence,z-score
1,GCCAUCUACUCUUUAAAUATT against Pdha1,0.351
2,GGAAGACAAGGUUUUAGCUTT against Ulbp1,1.92
3,GGAUGUGAAACAUGCUUUUTT against Olfr1030,0.536
4,GGACAACAUUGACAAGUUCTT against Clcn7,1.36
5,GGCAGUACAACUGGUCUACTT against 0610040J01Rik,2.21 (active)
6,GCGUAAGCAGCAAGAUGGATT against Ash2l,1.21
7,GGUGCAACAAUCAUUUGAATT against Casp4,-0.431
8,CCAAGGUACUACUGGGAGATT against Sval3,0.268
9,GCCAGGAAUGCUAUUCUCGTT against Lrg1,-2.26 (active)
10,GGAGAAUCUUCAACACUGGTT against Adprh,-0.951
11,GGAAGAAUCCACUUUGAACTT against Chil4,0.048
12,GGGAUAUCCCAGAACAAGATT against Vps37a,0.336
13,CCUUGGAGAGAGAAGACAUTT against Rpp38,0.292
14,GCCUUGAAAUGUCUGUAGCTT against Nkiras1,0.981
15,GGCCAACAAGGAAAACAUCTT against Bcas2,1.33
16,GCAUGAUCGUGUUUGUUUATT against Srpk2,0.722
17,CGAACUGAAGGUUUUCAAUTT against Knstrn,0.422
18,GGACCUCCACCGUUACUACTT against Sgsh,0.367
19,CGCGGUGUUCGACAUCUUGTT against Noc4l,2.12 (active)
20,GGAGACUAAGGAGGUUUAUTT against Ruvbl1,0.494
21,GGAAAAGUUGCAUUUGGUCTT against Wdr17,-1.02
22,GGAGUCAACACACAUCAAGTT against Zfp13,1

row,Sequence,z-score
1,GGUUCUGAUAUACGUGUUUTT against Rraga,0.057
2,GGUUCAGUGCUUUGUGUUCTT against Il2rg,-0.541
3,CCUUAUCUCUACCAUCGGUTT against Hyal2,0.0745
4,CCUAGUCAUAUUCUACAGUTT against Iqca1l,0.77
5,GGAGGAAAAGGCUUUUCGATT against Ccdc70,1.04
6,GGCCGAAAGAUAAAAACAGTT against Rad51d,0.173
7,GGUCGAUUUGUCCUUGUGCTT against Rassf7,-2.04 (active)
8,GGACUAGAAUAUCACAACGTT against Iqub,0.905
9,GCGGCCUUCGAAGAUAUUCTT against Pnliprp2,-0.144
10,CCCACCUUACAUAUAUUGATT against Srr,0.25
11,GCACUUUAAAAGAAUCACUTT against Slc2a12,2.11 (active)
12,GGCGAUUAUGGAAAAAUGUTT against Osbpl11,-0.431
13,GCAACAAUGUGGUUCCUAUTT against Rab11a,0.616
14,GCUAUAUGUACCCUAGCCATT against H2aj,2.26 (active)
15,GGAAGAUACAAGUCUUUUUTT against Akap12,1.85
16,GCACGUCAGAAUCUCCAGATT against Pln,-0.669
17,GGAGUACAUGGUGAUGUUGTT against Prss43,-2.6 (active)
18,CCAGAUGUUACGAAUGAAATT against Tmem209,-1.65
19,GGAUGGUUUUCAUUUGCUUTT against Cd300ld,-0.606
20,GGGAGAAAGAUUGUAACUATT against 1110032A03Rik,-1.05
21,GCAUUAAAGGAGUCCGAAUTT against Cpn1,-0.328
22,GGCUUAUACGCUCCAUAUUTT against Gykl1,-0.214

row,Sequence,z-score
1,CGAUUUUACCAACCGCUGCTT against Chtf18,0.702
2,CCACUGUGCUCAAUUUGCATT against Slc9a2,-0.372
3,CCAAUCUUCUCCUCAAGACTT against Olfr101,-0.0712
4,GGUCAGAGCUCUGGACAAATT against Hsd3b1,4.24 (active)
5,GGAAAGGACAAGAAAAUUUTT against Strn,-2.03 (active)
6,CGACUGGGUCUUAUGUUUATT against Tas2r121,-0.105
7,CGCAGAUCAAUUUUCAUAGTT against Kif2a,0.471
8,GGUUUGUUUGUUUUUUGGUTT against Ajuba,2.96 (active)
9,CCAUUCUCUUUACCUCAAUTT against Rdh12,-0.161
10,GGUUUUGUACUUUCAUAGATT against Fam111a,0.523
11,CCCACCGAGACACCAUCUUTT against Syne4,-1.78
12,GGCGUGUAUGUCAAAAAUATT against Grip1,-0.201
13,CCCAGCUAGACAGUCUUUCTT against Il11,2.58 (active)
14,GCUUCGACAUUGUUAGUUATT against Ammecr1,0.322
15,CCAUUCUUAUUGUUGAGAATT against Nek9,-0.793
16,GCUAAAGAAAAGUGGAGACTT against Pbdc1,0.165
17,GGAUCUUAAGUCCUAACAUTT against Tacc3,-2.37 (active)
18,GGAGAAGAAAGCAAAAACCTT against Ing1,-2.11 (active)
19,GGCUUGCUUUGCUUCCCUUTT against Med28,-1.24
